From PubChem
DT40 TDP1 no CPT: qHTS for Inhibitors of human tyrosyl-DNA phosphodiesterase 1 (TDP1): qHTS in cells in absence of CPT; DT40 Tdp1-/- hTDP1 cells, no CPT, ATP luminescence, 48 h; Potency, µM (highest dose often 46.2 µM), without a hit: at the top dose activity change, negative = growth inhibition, actives largely listed as inhibitors; 420,000 compounds, 15% hits; further: potency means the concentration at half of the fitted maximal effect; nearly all actives have a fitted effect of over 55% in size
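Stably hTDP1-transfected Tdp1-null chicken DT40 cells were treated with library compounds minus camptothecin and grown for at least 48 hr at 37 °C, after which cellular ATP was quantified by luminescence.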
HT1080 IDH1KD tx: toxicity to HT-1080 IDH1 knockdown cells (counter line); Potency, µM (titrated, usually from 46.1 µM), for inactives: at the highest dose activity, negative = toxicity, most hits filed as cytotoxic; HT-1080 IDH1 knockdown viability, ATP luminescence, 48 h; 360,000 compounds, 2% hits;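 further: potency means the concentration at half of the fitted maximal effect; 0% = DMSO wells and -100% = cell-free medium wells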
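After a 2 h attachment period, IDH1KD HT-1080 cells took pin-transferred compound for 48 h at 37 °C; ATP-based luminescence after 10 min room-temperature reagent incubation reported viability.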
DT40 TDP1 CPT: growth inhibition of DT40 Tdp1-/-;hTDP1 cells with camptothecin (screen for TDP1 inhibitors); Potency, µM (series often up to 46.2 µM), for the others: at the top dose activity change, negative = growth inhibition, hits mostly inhibitors; 420,000 compounds, 12% hits; chicken DT40 Tdp1-/-;hTDP1 cells + 20 nM CPT, ATP luminescence, 48 h; further: potency means the concentration at half of the fitted maximal effect; nearly all actives have a fitted effect of over 55% in size
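Chicken DT40 Tdp1-/- cells stably complemented with human TDP1 were seeded at 400 cells/well in medium containing 20 nM camptothecin, exposed to pin-transferred compounds, and grown at 37 °C for at least 48 hr. Viability was read as ATP luminescence.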
HT1080-NT tox: kills 2HG-producing HT-1080-NT fibrosarcoma cells. Potency, µM (top dose mostly 46.1 µM), for inactives: top-dose activity, negative = less viability, actives largely listed as cytotoxic. AID 686970. HT-1080-NT fibrosarcoma viability, CellTiter-Glo ATP luminescence, 48 h. 360,000 compounds, 1.6% hits;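 further: NT is the 2HG producing partner of a matched IDH1 knockdown line; potency means the concentration at half of the fitted maximal effect; 0% = DMSO-treated cells and -100% = media-only wells without cells; nearly all actives have a fitted effect of over 55% in size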
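Luminescent CellTiter-Glo readout after 48 hours of compound exposure at 37 degrees C defined viability of HT-1080-NT cells. Activity was normalized to DMSO wells and cell-free media wells; concentration-response curves were fitted and assigned curve classes.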
IL1B secr inh: inhibitors of inflammasome signaling (IL-1 beta secretion). THP-1 LPS/ATP IL-1B secretion, AlphaLISA, 16 h; stronger effect = lower value. 360,000 compounds, 4.7% hits. activity change, % at 57.5 µM. AID 743279; in the data active means activity change below about -50%; inconclusive means mostly about -30% to -49%
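Secreted IL-1B measured by AlphaLISA bead assay after 16 h compound exposure of THP-1 cells; compounds (final up to 57.5 uM) added 1 h before LPS (250 ng/mL) and ATP (1.25 mM) stimulation; lower signal means less secretion.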
The depositor's hits bear a star; i = inactive; ? = inconclusive; / = no result shown; ! = repeats disagree. Compounds with a hit are over-represented: about 19% of the library has one in this group of screens. Unless noted, the call rests on the fitted dose curve; in most records, active means well fitted curve in the direction sought with a large enough effect; inconclusive means small, poorly fitted or top-dose-only effect, or another doubt; inactive means no such curve, though single readings can be large; an effect the other way counts as inactive or inconclusive. Unless noted, on the % scale 0 is the no-effect control and ±100 the full control effect.

SMILES	DT40 TDP1 no CPT	HT1080 IDH1KD tx	DT40 TDP1 CPT	HT1080-NT tox	IL1B secr inh
Cc1ccccc1CNC(=O)C1CCCN(c2nnc(C)c3c(C)n(-c4ccccc4)nc23)C1 (configuration not stated)	18.4µM*	?	23.1µM*	?	?
CCCCNC(=O)COC(=O)c1ccc(Cl)c(S(=O)(=O)N2CCCC2)c1	-0.7%	-2.1%	-2.4%	-2.1%	11.5
COc1cc(OC)cc(C(=O)Nc2ccc(-c3nc4ccccc4o3)cc2)c1	16.4µM*	?	16.4µM*	?	46.5
CN(C)c1cc2c(c(N(C)C)c1)C(=O)c1ccccc1C2=O	?	?	?	-18.0%	-50.2*
CCOC(=O)C1=C(N)Oc2ccc(Br)cc2[C@@H]1[C@@H](C#N)C(=O)OCC	0.0%	/	4.2%	/	/
CCc1ccc(CN(C(=O)COc2c(C)cccc2C)C2CCS(=O)(=O)C2)cc1 (configuration not stated)	?	-15.7%	?	0.4%	?
COC(=O)C[C@H]1c2cc(C(F)(F)F)ccc2S(=O)(=O)N1C1CCCCC1	?	6.0%	?	13.8%	5.3
COc1ccc(CCC(=O)NC2=NCCS2)cc1OC	-23.0%	-4.9%	-6.4%	-3.1%	0.0
CC(=O)Nc1cc(-c2ccc(N)cc2)cn2c(-c3cccc(C(F)(F)F)c3)cnc12	16.4µM*	-16.9%	16.4µM*	-2.5%	-9.9
Nc1c(Cl)cc(C2=NCCn3nc4cc([N+](=O)[O-])ccc4c32)cc1Cl	18.4µM*	-16.3%	?	-24.5%	-15.0
O=C1N=C(N2CCCCC2)S/C1=C\c1ccccc1F	?	-3.1%	7.0%	2.3%	-64.3*
O=C(/C=C/c1ccc(O)c(O)c1)c1ccccc1O	?	-24.2%	11.6µM*	-6.7%	-93.2*
Cc1ccc(O)c(N=Cc2cccs2)c1	?	2.4%	23.1µM*	2.0%	-1.1
O=S(=O)(c1ccc(Br)cc1)c1nnn2c1nc(NCc1ccc3c(c1)OCO3)c1sccc12	-23.3%	/	?	/	/
CN1CCCC(C)(C(=O)Nc2ccc3scnc3c2)C1 (configuration not stated)	0.6%	6.7%	0.6%	?	46.5
O=C(CN1C(=O)S/C(=C\c2ccc(O)cc2)C1=O)c1ccccc1	?	?	?	?	-77.0*
COc1ccc(-c2cc(C(F)(F)F)c(C#N)c(SCC(=O)Nc3ccccc3F)n2)cc1	-16.4%	/	1.0%	/	/
Cc1onc(-c2c(F)cccc2Cl)c1C(=O)c1ccccc1	?	8.8%	1.1%	2.4%	/
CON(C)C(=O)CC(CNC(=O)OC(C)(C)C)c1ccc(Cl)cc1 (configuration not stated)	14.6µM*	-2.6%	?	1.2%	3.6
CC(C)Oc1ccc(S(=O)(=O)N2CCOCC2)cc1NC(=O)Cc1ccsc1	?	-1.1%	20.6µM*	-3.0%	-6.8
Cc1cc(C)c(OCC(=O)N(Cc2ccc(N(C)C)cc2)Cc2ccco2)c(C)c1	7.31µM*	/	11.6µM*	/	/
O=C(Nc1ccc(S(=O)(=O)N2CCOCC2)cc1)c1cc([N+](=O)[O-])ccc1Cl	?	?	16.4µM*	?	20.7
OCCN1CCN(c2nc(-c3ccccc3)c3cc(Br)ccc3n2)CC1	9.2µM*	23.1µM*	?	?	-78.8*
Cc1ccc(CCNc2nc3ccccc3c3nc(-c4cccnc4)nn23)cc1	?	/	-23.3%	/	/
Cn1cc(-c2coc3c(C(=O)Nc4ccccc4)cccc23)cn1	?	-9.2%	?	-18.4%	-28.8
SMILES	DT40 TDP1 no CPT	HT1080 IDH1KD tx	DT40 TDP1 CPT	HT1080-NT tox	IL1B secr inh
CC1CC(C)CN(CCCNC(=O)Cc2c(C(=O)O)n(C)c3ccccc23)C1 (configuration not stated)	-8.7%	5.2%	-11.7%	-3.0%	-12.1
Cc1ccc(NC(=O)CN2C(=O)c3ccccc3Sc3ncccc32)c(C)c1	23.1µM*	/	23.1µM*	/	/
CCN(CC)S(=O)(=O)c1ccc(N=Nc2c(N)[nH]c(=O)[nH]c2=O)cc1	?	14.4%	-19.3%	19.3%	-4.7
CN1C(=O)Cc2cc(S(=O)(=O)CCC(=O)Nc3cccc(C(F)(F)F)c3)ccc21	-5.4%	/	-17.2%	/	/
CCc1ccccc1NC(=O)c1ccc(S(=O)(=O)N2CCCC2)cc1	-10.7%	-1.3%	10.1%	10.1%	3.4
COc1cc(O)ccc1-c1nc2ccc(Br)cn2c1Nc1ccccc1C	9.2µM*	/	20.6µM*	/	/
CC(=O)C1=C(c2ccc(Cl)cc2)N(C(C)=O)n2c(nnc2C2CCCCC2)S1	?	/	13µM*	/	/
Cc1ccc(C)c(Oc2coc3cc(OC(=O)c4cccs4)ccc3c2=O)c1	?	17.9%	29.1µM*	0.8%	29.5
CCOC(=O)C1(C)C=C(Nc2cccc(OC)c2)C(=O)N1c1ccccc1 (configuration not stated)	-21.8%	-8.8%	-9.1%	-5.3%	/
NNc1nnc2c3cc(F)ccc3n(Cc3ccccc3)c2n1	18.4µM*	?	?	?	-9.8
CCCCOc1ccc(/C=N/Nc2cc(N3CCOCC3)nc(C)n2)cc1	20.6µM*	-3.1%	18.4µM*	1.1%	14.3
Cc1ccc(S(=O)(=O)NCC(=O)OCc2csc(-c3ccccc3)n2)cc1	?	9.5%	?	4.0%	23.8
CCOC(=O)C1=C(C)n2c(s/c(=C3\C(=O)Nc4ccccc43)c2=O)=NC1c1ccc(OC)cc1 (configuration not stated)	20.6µM*	14.1%	?	12.0%	30.4
Cn1ncc2c(=S)[nH]c(=S)[nH]c21	?	25.4%	?	20.0%	52.3
COc1cc2c(cc1OC)CN(C(=O)CCOc1ccccc1)CC2	18.4µM*	-20.2%	?	-15.0%	21.8
COCc1ccc(C(=O)N2CCCC(Nc3ccc(F)c(F)c3)C2)s1 (configuration not stated)	-11.8%	-6.4%	?	-5.2%	-9.4
CCN1CCN(c2ccc(NC(=O)c3cc(S(=O)(=O)N4CCCC4)ccc3Cl)cc2)CC1	25.9µM*	-1.0%	?	-1.7%	20.7
CCOc1ccc(C(O)(c2ccccc2OC)C(CN2CCCC2)c2ccccc2)cc1 (configuration not stated)	8.2µM*	-2.6%	11.6µM*	-15.7%	?
